# From PubChem BioAssay
# GoLoco inh red: RGS12 GoLoco-Gai1 interaction inhibition. P63096. AID 880. Gai1:RGS12 GoLoco peptide FP, rhodamine, 10 min. Potency, µM (top dose mostly 61.6 µM), for the others: top-dose activity, negative = inhibition, hits mostly inhibitors. actives 0.44% (n = 230,000); active = well fitted inhibition curve with a large enough effect, not every such curve was filed as active; inactive = no such curve, though single readings can be large or run the other way; note: potency is the fitted concentration of half-maximal effect; % is set by controls: 0 for no effect and ±100 for the full control effect; nearly all actives have a fitted effect of over 30% in size
# ALDH1A1 inh: blocks purified human ALDH1A1 activity. Purified ALDH1A1, NADH fluorescence, propionaldehyde substrate. P00352. actives 7.3% (n = 220,000). Potency, µM (top dose mostly 75.3 µM), for the others: top-dose activity, negative = inhibition, usual class: inhibitors;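 note: potency is the fitted concentration of half-maximal effect; plate controls were no enzyme wells and a reference inhibitor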
# Target sequence (P00352 whole entry, looked up): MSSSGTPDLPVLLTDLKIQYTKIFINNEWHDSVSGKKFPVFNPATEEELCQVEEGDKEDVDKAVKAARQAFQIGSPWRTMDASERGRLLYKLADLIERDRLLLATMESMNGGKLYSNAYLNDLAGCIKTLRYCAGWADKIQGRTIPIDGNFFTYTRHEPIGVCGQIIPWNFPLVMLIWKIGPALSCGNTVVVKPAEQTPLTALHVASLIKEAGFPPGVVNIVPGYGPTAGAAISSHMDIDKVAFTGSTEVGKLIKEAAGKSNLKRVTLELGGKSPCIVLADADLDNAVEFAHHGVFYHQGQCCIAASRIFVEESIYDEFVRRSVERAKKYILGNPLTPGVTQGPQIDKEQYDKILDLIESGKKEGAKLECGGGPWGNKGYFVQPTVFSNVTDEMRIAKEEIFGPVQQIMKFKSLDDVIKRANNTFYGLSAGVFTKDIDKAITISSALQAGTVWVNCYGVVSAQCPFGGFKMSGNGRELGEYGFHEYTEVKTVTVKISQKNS
# PNC assembly inh: inhibitors of perinucleolar compartment assembly | PC3M PTB-GFP, PNC prevalence imaging, 16 h; active compounds read low | activity change (PNC), negative = inhibition, % at 10 µM | actives 3.1% (n = 140,000) | AID 2417;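 active = readout at or below -70, meaning at least 70% loss of cells showing the perinucleolar compartment, a nuclear body marking cancer cells; inconclusive = readout between -30 and a set limit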;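 note: plate controls were DMSO wells for no effect and camptothecin positive control wells for full effect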
#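 Read-out is percentage of cells bearing a perinucleolar compartment, from automated 20x imaging of fixed, Hoechst-stained PC3M PTB-GFP cells. Cells were seeded 4 h, then exposed 16 h to compound (23 nl of library stock) in duplicate plates.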
# HTT cytoprotect: Huntington cell model cytoprotection by ATP luminescence. Potency, µM (doses to about 56.4 µM), without a hit: cytoprotection (ATP increase), actives largely listed as activators. actives 0.14% (n = 230,000). PC12 HTT-Q103 induced, cytoprotection, ATP luminescence, 40 h. AID 1471; active = well fitted curve in the direction sought with a large enough effect; inconclusive = small, poorly fitted or top-dose-only effect, or another doubt; inactive = no such curve, though single readings can be large; an effect the other way counts as inactive or inconclusive; note: potency is the fitted concentration of half-maximal effect; % of control where 0% means no effect; nearly all actives have a fitted effect of over 45% in size
#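 Huntington model: PC12 line, ecdysone-inducible HTTQ103 exon1–GFP, tebufenozide 100 nM. Test articles in a dose series. Endpoint luminescence from cellular ATP.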
# HttQ103 aggreg: mutant huntingtin aggregation inhibition | Potency, µM (doses to about 46.1 µM), for inactives: at the highest dose activity change, negative = inhibition, usual class: inhibitors | PC12 HttQ103-GFP aggregates, Acumen cytometry, 40 h | actives 1.1% (n = 220,000); active = well fitted curve in the direction sought with a large enough effect; inconclusive = small, poorly fitted or top-dose-only effect, or another doubt; inactive = no such curve, though single readings can be large; an effect the other way counts as inactive or inconclusive; note: potency is the fitted concentration of half-maximal effect; % is set by controls: 0 for no effect and ±100 for the full control effect; nearly all actives have a fitted effect of over 60% in size
#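 PC12 cells with ecdysone-inducible HTT exon1 Q103-GFP, induced by 100 nM tebufenozide, given compounds in a concentration series. GFP aggregates (1–25 um, 6 SD above background) counted in lysates by laser-scanning cytometry, 488 nm excitation.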
# HPGD block: HPGD (human) dehydrogenase inhibition; P15428; purified HPGD, NADH fluorescence kinetic, PGE2 substrate; Potency, µM, for inactives: top-dose activity change, negative = inhibition, most hits filed as inhibitors; actives 4.3% (n = 150,000); AID 894; note: potency is the fitted concentration of half-maximal effect; % is set by controls: 0 for no effect and ±100 for the full control effect
# Target sequence (P15428 whole entry, looked up): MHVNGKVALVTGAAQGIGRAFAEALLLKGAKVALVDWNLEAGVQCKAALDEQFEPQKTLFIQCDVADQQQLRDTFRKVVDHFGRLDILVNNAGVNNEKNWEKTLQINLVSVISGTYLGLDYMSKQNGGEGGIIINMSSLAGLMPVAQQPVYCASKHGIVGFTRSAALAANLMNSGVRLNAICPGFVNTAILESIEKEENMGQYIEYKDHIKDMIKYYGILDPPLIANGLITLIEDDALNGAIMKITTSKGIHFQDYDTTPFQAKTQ
#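 NADH formation kinetics: reaction with 30 uM PGE2 and 1 mM NAD+ (final), 20 nM enzyme, Tris-HCl pH 8 with Tween 20, after 15 min compound preincubation at room temperature. Fluorescence change, last versus first of five reads.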
# Starred values were filed as active, the others as inactive; ? = inconclusive; · = no result given; [ ] = remark or other dose. Shown are actives, neighbours in structure and some others; about 11% of the full set was active somewhere. Unless noted, calls come from the whole dose curve; as a rule, active = well fitted inhibition curve with a large enough effect (not every such curve was filed as active); inconclusive = small, poorly fitted or top-dose-only effect, or another doubt; inactive = no such curve, though single readings can be large or run the other way.
SMILES,GoLoco inh red,ALDH1A1 inh,PNC assembly inh,HTT cytoprotect,HttQ103 aggreg,HPGD block
Cn1c(SCC(=O)Nc2cccc(S(=O)(=O)NC3=NCCCCC3)c2)nnc1-c1ccccc1,12.4%,0.4%,·,1.8%[10 µM],23.6%,·
Cc1c(N=Cc2ccncc2)c(=O)n(-c2ccccc2)n1C,8.0%,?,-9.3,12.2%[10 µM],14.4%,-12.6%
COc1cccc2sc(N3CCN(c4nc5ccccc5s4)CC3)nc12,·,14.1µM*,?,-29.3%[0.074 µM],22.8%,·
CC1CCN(c2[nH]c(=S)c(C#N)c3c2CCCC3)CC1,-8.6%,10µM*,?,4.0%,?,11.2µM*
O=C(Nc1nnc(-c2ccc(Cl)cc2)o1)Nc1ccccc1F,7.4%,·,·,0.7%[10 µM],2.7%[9.22 µM],·
Cc1onc(-c2cccc(Cl)c2Cl)c1C(=O)O/N=C(\N)c1ccc([N+](=O)[O-])o1,-1.7%,5.01µM*,·,9.3%[10 µM],6.0%[9.22 µM],·
Clc1ccc(C2=NNC(=NCc3ccc4c(c3)OCO4)SC2)cc1,·,22.4µM*,?,10.6%[10 µM],16.9%,·
O=C(CSc1cc(Cl)ccc1Cl)NCC1CCCO1 (stereo not drawn),2.9%,4.9%,10.5,-11.0%[10 µM],11.4%,6.31µM*
O=c1[nH]c(SCc2cccc(Cl)c2)nc2c1CCCC2,·,-9.4%,4.4,18.5%,1.2%,·
CCC(=C(CC)c1ccc(O)cc1)c1ccc(O)cc1,5.7%[21.6 µM],5.4%[20.9 µM],·,9.0%[40.3 µM],·,-2.8%
O=C(O)CCC/C=C\C[C@H]1[C@@H](/C=C\[C@@H](O)C2Cc3ccccc3C2)[C@H](F)C[C@H]1O,·,·,·,15.1%[1.9 µM],·,·
CCCCCCCCCCCCCCCCCC(=O)OCC(C)O (stereo not drawn),26.1%,14.5%,·,-33.2%,1.5%,-8.9%
O=C(O)CCn1nnc(-c2ccccc2)n1,-6.3%,4.8%,·,·,9.5%,·
Cc1c(C(=O)OCCOC(C)C)[nH]c2c1C(=O)CC(c1ccco1)C2 (stereo not drawn),-3.2%,25.1µM*,-91.3*,-50.5%[10 µM],16.1%,-10.1%
C/C(=N\NC(=O)c1cc(-c2cccnc2)nc2ccccc12)c1ccc(O)cc1O,16.0%,?,-92.2*,·,4.1%,-22.8%
COC(=O)c1c(-c2ccc(C(C)(C)C)cc2)csc1NC(=O)C1C2CCC(O2)C1C(=O)O (stereo not drawn),8.8%,5.01µM*,-98.3*,·,6.8%,3.16µM*
NC(=O)c1ccc[n+](CC(=O)OCCC23CC4CC(CC(C4)C2)C3)c1,6.7%,25.1µM*,3.6,?,10.8%,-7.2%
CCCCNc1c(NC(C)=O)c(=O)oc2ccccc12,4.3%,5.7%,?,-4.2%[10 µM],3.4%,-1.5%
CCOc1ccccc1N1CCN(C(=O)CCCN2C(=O)c3cccc4cccc(c34)C2=O)CC1,-4.5%,?,?,-16.3%[10 µM],20µM*,-21.3%
Cc1ccccc1OCCN1C(=O)c2ccccc2C1=O,11.2%,7.6%,-15.2,11.5%,4.5%,28.2µM*
CCOC(=O)c1[nH]c2ccccc2c1NC(=O)C(C)(C)C,1.3%,?,1.0,-13.4%,-1.8%,?
OCC1OC(C#Cc2ccccc2)C=CC1OCc1ccccc1 (stereo not drawn),·,5.6%[13.5 µM],·,-1.7%[10 µM],·,·
C[C@H](CCC(=O)O)C1CC[C@H]2C3CC[C@@H]4C[C@H](O)CC[C@]4(C)C3C[C@H](O)[C@]12C (stereo partly drawn),7.7%,1.1%,·,-20.1%,·,·
COc1ccc(NC(=O)CN2CCN(c3ccccc3Cl)CC2)cc1,1.9%,?,-100.0*,5.3%[10 µM],1.2%,-5.1%
O=C(O)CCC/C=C\C[C@H]1C(=O)C[C@@H](O)[C@@H]1/C=C/[C@@H](O)CCc1ccccc1,-4.6%,3.0%,·,29.9%,·,-7.0%
SMILES,GoLoco inh red,ALDH1A1 inh,PNC assembly inh,HTT cytoprotect,HttQ103 aggreg,HPGD block
CC(CCc1ccccc1)NC(=O)CN1CCSc2ccccc21 (stereo not drawn),-0.4%,12.6µM*,·,-4.5%,21.7%,·
COc1ccc(NC(=S)N2CCN(c3ccc([N+](=O)[O-])cc3)CC2)cc1OC,13.3%,3.6%,·,·,·,·
NC(=O)C1CCN(C(=O)c2ccco2)CC1,-4.1%,-1.8%,-80.5*,-2.4%[1.9 µM],8.5%,-7.9%
O=C(C1=C[C@@H](c2ccc(C(F)(F)F)cc2)C[C@@H](OCc2ccc(CO)cc2)O1)N1CCN(Cc2ccc3c(c2)OCO3)CC1,9.4%,12.6µM*,·,-14.8%[10 µM],10.1%[9.22 µM],·
CCOC(=O)N/N=C1/C[C@@H](O)[C@@H](O)[C@@H]2[C@H]3C(=O)N(c4ccc(F)cc4F)C(=O)[C@@H]3CC[C@H]12,·,13.3%[13.5 µM],·,-3.6%[10 µM],·,·
Cc1nn(-c2ccc(Cl)cc2)c2sc(C(=O)N3CCN(C(=O)c4ccco4)CC3)cc12,-18.0%,3.3%,-1.9,?,11.9%,-12.9%
Cc1ccc(C)c(NC(=O)CCC(=O)N/N=C/c2cc([N+](=O)[O-])ccc2O)c1,14.7%,-5.4%,·,16.1%[10 µM],-9.2%[9.22 µM],·
CC(C)(C)NC[C@H](O)COc1cccc2c1CCC(=O)N2,2.9%[21.6 µM],1.1%[20.9 µM],·,-18.8%[17.1 µM],-0.8%[20.6 µM],0.8%
CCn1nnnc1SCC(=O)c1cc(Cl)ccc1OC,17.4%,?,·,15.5%[10 µM],5.8%[9.22 µM],·
CCOC(=O)c1sc2ncn(/N=C/c3cccnc3)c(=O)c2c1C,3.3%,0.0708µM*,18.6,8.2%,4.3%,-28.3%
COC(=O)CC[C@H](N)C(=O)O,·,·,·,-16.7%,1.0%,·
O=S(O)O.O=S(O)O.[Co].[NH2-].[NH2-].[NH2-].[NH2-],5.1%[14.2 µM],-0.5%[13.5 µM],·,1.6%[10 µM],·,0.1%
CCCCNC(=O)c1ccc2c(SCC(=O)O)c3c(nc2c1)CCCC3,10.4%,?,20.3,·,13.9%,12.6µM*
Cc1ccc(-n2cccc2/C=C2\C(=N)N3N=C(C(C)C)SC3=NC2=O)cc1,17.7%,15.8µM*,·,-14.2%,3.6%,·
CN1CCN(C(=O)CCCOc2cc(=O)n(C)c3ccccc23)CC1,0.3%,5.2%,?,6.7%,6.8%,-6.3%
CN(C)c1ccc(C=Nc2ccc(N(C)C)cc2)cc1,10.0%,2.24µM*,40.6,-4.2%[10 µM],-22.0%,-27.2%
